Screening results from PubChem BioAssay.
Most compounds without a hit are left out; they make up all but 12% or so of the library.
L major viab = Leishmania major promastigote growth inhibition | Leishmania major promastigotes, resazurin fluorescence viability | inhibition, % at 10 µM | hit rate 9% among 200,000 | AID 1063; in the data active means inhibition above about 50%;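 further: promastigotes grown with compound for 44 hours at 28 °C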
Cl transport mod = modulators of human KCC2 chloride dependent transport | B-score of Tl+ flux slope (higher = more flux/activation; lower = inhibition) at 10 µM | hit rate 2.2% among 190,000 | KCC2 cells, thallium flux FluoZin-2 fluorescence;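 active means thallium flux slope and its plate-corrected score both differing from the plate sample mean at a set confidence after two filtering rounds, in either direction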;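 further: slope of fluorescence scaled to starting intensity during 10 to 20 s after thallium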
Target sequence (Q9H2X9 whole entry, looked up): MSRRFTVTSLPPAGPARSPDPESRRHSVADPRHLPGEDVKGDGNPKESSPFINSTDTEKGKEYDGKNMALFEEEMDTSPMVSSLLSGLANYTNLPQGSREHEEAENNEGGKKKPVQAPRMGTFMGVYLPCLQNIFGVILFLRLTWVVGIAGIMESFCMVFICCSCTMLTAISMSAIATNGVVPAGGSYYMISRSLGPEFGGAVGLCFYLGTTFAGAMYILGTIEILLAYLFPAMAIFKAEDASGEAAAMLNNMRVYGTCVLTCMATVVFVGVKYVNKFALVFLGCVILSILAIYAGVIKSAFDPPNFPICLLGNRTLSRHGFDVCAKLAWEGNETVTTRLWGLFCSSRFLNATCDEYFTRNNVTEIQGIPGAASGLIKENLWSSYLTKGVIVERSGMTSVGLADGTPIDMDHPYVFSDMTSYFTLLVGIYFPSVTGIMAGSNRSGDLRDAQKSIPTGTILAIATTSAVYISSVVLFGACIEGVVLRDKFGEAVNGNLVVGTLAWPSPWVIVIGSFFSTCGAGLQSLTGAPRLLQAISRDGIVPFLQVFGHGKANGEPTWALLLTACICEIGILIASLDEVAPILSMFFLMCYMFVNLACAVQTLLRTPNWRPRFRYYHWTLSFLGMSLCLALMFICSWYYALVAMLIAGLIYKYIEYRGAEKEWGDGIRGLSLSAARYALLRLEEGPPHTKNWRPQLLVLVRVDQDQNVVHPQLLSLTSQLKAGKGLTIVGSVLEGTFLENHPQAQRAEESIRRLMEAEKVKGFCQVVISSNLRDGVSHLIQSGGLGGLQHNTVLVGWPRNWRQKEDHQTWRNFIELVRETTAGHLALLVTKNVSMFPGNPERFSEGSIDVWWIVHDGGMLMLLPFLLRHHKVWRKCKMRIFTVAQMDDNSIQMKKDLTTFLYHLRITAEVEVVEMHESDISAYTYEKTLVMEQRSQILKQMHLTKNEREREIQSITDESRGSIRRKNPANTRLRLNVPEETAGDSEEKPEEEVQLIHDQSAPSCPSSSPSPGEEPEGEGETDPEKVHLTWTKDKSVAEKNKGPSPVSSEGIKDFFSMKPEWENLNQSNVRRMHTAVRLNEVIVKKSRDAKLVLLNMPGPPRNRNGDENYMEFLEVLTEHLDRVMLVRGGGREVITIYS
ROMK primary = modulators of human ROMK potassium channel; P48048; Tet-inducible ROMK, thallium flux fluorescence; actives lie on both sides; B-score at 10 µM; hit rate 2% among 130,000;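 active means signal ratio slope over the read window, or its plate-corrected B-score, at least 3 SD from the plate mean, either direction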;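 further: B-score of the F/F0 ratio slope over 7 to 12 s after thallium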
WT yeast gro inh = growth inhibition of WT yeast, mitochondrial fusion screen | hit rate 2.1% among 190,000 | mitochondrial fusion phenotypic screen, WT strain | AID 1362 | inhibition, % at 10 µM; in the data active means inhibition above about 58%; tested in S. cerevisiae
Calpain2 inh = calpain II (pig) inhibition. purified calpain II, fluorogenic peptide substrate, 30 min. hit rate 0.37% among 220,000. inhibition, % at 16 µM;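 active means inhibition above about 50%, limit read from the data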
* = called active by the depositor; i = inactive; . = no result given.

SMILES	L major viab	Cl transport mod	ROMK primary	WT yeast gro inh	Calpain2 inh
CC12CN3CC(C)(CN(C1)C31CCSCC1)C2=O	-8	-0.031	-0.62	18	6
Cc1nn(Cc2ccccc2)c(C)c1C=C1C(=O)NC(=O)NC1=O	58*	0.4	.	-6	14
O=C1NC(=O)C(=Cc2ccc(Oc3ccc([N+](=O)[O-])cc3)cc2)C(=O)N1	10	-0.28	-0.016	-30	29
COC(=O)C1=Nc2ccccc2/C1=C\c1c(O)n(-c2ccc(Br)cc2)c(=O)[nH]c1=O	67*	1.7	0.68	0	0
ON1C2CCCCC2N(O)C1c1ccccc1 (stereo not drawn)	13	-0.51	0.029	-1	1
COc1ccccc1N1CCN(Cc2cccc(OC)c2O)CC1	6	1.4	.	11	14
Cc1cc(C)[n+](C2C3CC4CC(C3)CC2C4)o1 (stereo not drawn)	17	0.37	0.35	10	21
OCC12COC3c4ccccc4C(OC1)N32 (stereo not drawn)	-5	0.11	1.3	7	-51
CCCCc1nc(N2CCNCC2)c(C#N)c2c1CSC(C)(C)C2	97*	0.034	.	1	-31
O=C1NC(=O)C2(Cc3ccccc3N3CCCC32)C(=O)N1Cc1ccccc1 (stereo not drawn)	-3	-0.78	.	-2	-30
O=[N+]([O-])c1ccc(N2CCNCC2)cc1NCc1ccco1	101*	-0.8	.	-19	32
CCn1c(O)c(/C=N/N2CCOCC2)c(=O)n(CC)c1=S	-5	-0.083	.	15	37
c1ccc(CN2CCN(Cc3ccc4c(c3)OCCO4)CC2)cc1	80*	-0.53	0.018	24	2
O=C(COc1ccc(Cl)cc1)NC1CN2CCC1CC2 (stereo not drawn)	99*	0.7	.	-2	3
Cc1ccccc1OCCN=Cc1c(O)n(C)c(=O)n(C)c1=O	2	0.13	.	-15	9
Fc1ccc(Cn2nnnc2C(c2ccc(Cl)cc2)N2CC=C(c3ccc(F)cc3)CC2)cc1 (stereo not drawn)	99*	-0.17	-0.9	29	21
CCOC(=O)C1CCN(/C=C2/C(=O)NC(=S)N(c3ccccc3F)C2=O)CC1	55*	0.35	0.14	-13	23
Cc1ccc(/C=C2\C(=O)NC(=S)N(c3ccc(F)cc3)C2=O)s1	100*	-0.096	1.3	25	-29
COc1ccc2cc(C(=O)C3CCCN(C4CCOCC4)C3)ccc2c1 (stereo not drawn)	99*	-0.092	-1.1	5	i
COc1cc(N)c(Cl)cc1C(=O)NC1CN2CCC1CC2 (stereo not drawn)	.	-1.1	.	-1	-14
CCCCn1c(O)c(C(CC)=NCc2cc(OC)cc(OC)c2)c(=O)[nH]c1=O	100*	-1.1	.	15	7
Cc1cc(C)c2c(c1)-c1cc(C)nn1C(c1cccnc1)N2 (stereo not drawn)	7	-0.0021	.	16	7
Cc1ccc(OCC(=O)N2CCN(Cc3ccc4c(c3)OCO4)CC2)cc1	83*	0.71	-0.99	17	19
COc1c(C)cc(C(=O)C2CCCN(C3CCOCC3)C2)cc1C (stereo not drawn)	97*	-0.22	0.2	-7	5
CC(C)(C)NC(=S)N1CCn2cccc2C1c1cccnc1 (stereo not drawn)	-3	0.33	0.86	-1	6
SMILES	L major viab	Cl transport mod	ROMK primary	WT yeast gro inh	Calpain2 inh
CCN1C(=O)/C(=C/c2ccc(N(CC)CC)cc2OC)C(=O)NC1=S	99*	0.7	-0.45	15	17
CC1CCC(C(=O)NC(C(=O)N2CCC3(CC2)OCCO3)C(C)C)CC1 (stereo not drawn)	1	0.12	.	-11	-7
Cc1ccc(CN2CCCC(C(=O)c3sccc3C)C2)o1 (stereo not drawn)	15	.	0.11	12	12
Cc1ccc(C2(O)CCN3CCCCC32)cc1 (stereo not drawn)	0	1.4	-0.056	-15	18
COc1ccccc1CC1C(=O)C2CCN1CC2 (stereo not drawn)	2	0.047	.	6	12
O=c1c2ccccc2nc(-c2ccoc2)n1-c1ccccc1	-3	.	-0.45	7	-4
CC(=O)OC1N=C(c2ccccc2)c2cc(Br)ccc2NC1=O (stereo not drawn)	85*	0.6	.	0	-1
CCCCCCC(=O)c1c(O)n(-c2ccc(OC)cc2)c(=O)[nH]c1=O (tested in a mixture with another compound)	.	-0.61	.	.	-16
O=C(c1ccc(Cl)cc1)C1CCCN(Cc2ccc3nonc3c2)C1 (stereo not drawn)	85*	.	-1	56	16
CC(c1ccccc1F)n1cc(C(=O)Nc2ccc3nc[nH]c3c2)nn1 (stereo not drawn)	72*	.	0.42	-9	11
